Test results published in PubChem BioAssay (EPA / NIEHS).
Results filed as inconclusive are left out. Active and inactive are the calls of the source. Rule for the calls, unless noted: active = hit-call score of the fitted dose curve at least 0.9, where 1 is the maximum; inactive = score below 0.9.

Legend:
[1] = CCTE_Mundy_HCI_Cortical_NOG_NeuriteCount: CCTE's Neurite Outgrowth Assay in rat cortical cells for Neurite Count, Mundy Lab (AID 2284212);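 note: cells fixed about two days after chemical exposure began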
Procedure, shortened: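 Rat cortical primary cells; compound added 2 h post-plating, 1/10 dilution of working solution. Anti-betaIII-tubulin/AF488 ICC; ArrayScan neurite count vs DMSO.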

[2] = CCTE_Mundy_HCI_Cortical_NOG_NeuriteLength: CCTE's Neurite Outgrowth Assay in rat cortical cells for Neurite Length, Mundy Lab (AID 2284213);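 note: neurites imaged about 48 to 50 h after chemical exposure began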
Procedure, shortened: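 First, rat primary cortical cells were plated and, 2 h later, given test chemical as a 1/10 dilution. Finally, βIII-tubulin immunostaining enabled automated imaging of neurite length.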

[3] = CCTE_Mundy_HCI_Cortical_Synap_Neur_Matur_NeuriteLength: CCTE's Synaptogenesis and Neurite Maturation Assay in rat cortical cells for Neurite Length, Mundy Lab (AID 2284214)
Procedure, shortened: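 DMSO-normalised neurite length, from high-content imaging of anti-MAP2-stained rat cortical cells fixed at DIV 12. Glia were suppressed with AraC (DIV 5) before chemical exposure from DIV 7.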

[4] = CCTE_Mundy_HCI_Cortical_Synap_Neur_Matur_SynapseCount: CCTE's Synaptogenesis and Neurite Maturation Assay in rat cortical cells for Synapse Count, Mundy Lab (AID 2284218)
Procedure, shortened: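 Endpoint: synapses/neuron by HCI (synaptophysin puncta on MAP2-labelled neurites, Hoechst nuclei). Rat primary cortical cells, AraC DIV 5, dosed DIV 7, fixed DIV 12; DMSO negative control.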

[5] = CCTE_Mundy_HCI_Cortical_Synap_Neur_Matur_NeuriteCount: CCTE's Synaptogenesis and Neurite Maturation Assay in rat cortical cells for Neurite Count, Mundy Lab (AID 2284222)
Procedure, shortened: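 Rat primary cortical cells; AraC added at DIV 5, chemicals dosed with media change at DIV 7 through DIV 12. MAP2/synaptophysin/Hoechst immunostaining, high-content imaging of neurite number; fitted relative to DMSO.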

[6] = CCTE_Mundy_HCI_Cortical_Synap_Neur_Matur_CellBodySpotCount: CCTE's Synaptogenesis and Neurite Maturation Assay in rat cortical cells for Cell Body Spot Count, Mundy Lab (AID 2284223)
Procedure, shortened: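 High-content imaging counts synaptophysin puncta on neuronal cell bodies per neuron after MAP2/synaptophysin immunostaining. Rat primary cortical cells, glia arrested with AraC at DIV 5, were exposed DIV 7–12; signal decrease measured against DMSO.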

[7] = CCTE_Mundy_HCI_hNP1_Pro_ResponderAvgInten: CCTE's Proliferation Assay in human neuroprogenitor cells, Mundy Lab (AID 2284224; active = hit-call score of the fitted dose curve at least 0.9, where 1 is the maximum;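 note: human neural progenitor cells hNP1 derived from WA09 embryonic stem cells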)
Procedure, shortened: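 Proliferation read as average intensity of BrdU-positive cells, imaged at 26.25 h post-dosing: chemical exposure started after 40–44 h culture, BrdU during final 4 h, paraformaldehyde fixation. Positive-direction fit relative to DMSO.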

[8] = UKN2_HCS_IMR90_cell_viability: Viability Assessment in the University of Konstanz (UKN) Leist Lab Neural Crest Cell Migration Assay in human induced IMR90 Pluripotent Stem Cells (UKN2) (AID 2284233);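 note: cells exposed to compound for 24 h after a 24 h migration phase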
Procedure, shortened: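 Viability read as calcein-AM fluorescence by high-content imaging, Hoechst co-stain, 30 min. Human iPSC (IMR90) neural crest cells had migrated 24 h into stopper-defined gaps before 24 h chemical exposure. Fitted bidirectionally relative to DMSO.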

[9] = CCTE_Mundy_HCI_Cortical_NOG_NeuronCount: CCTE's Neurite Outgrowth Assay in rat cortical cells for Neuron Count, Mundy Lab (AID 2284236; active = hit-call score of the fitted dose curve at least 0.9, where 1 is the maximum;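 note: neurons counted by imaging betaIII-tubulin and Hoechst stained cortical cells; cells exposed to compound for about 48 hours before fixation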)
Procedure, shortened: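 Read-out: neuron number by high-content imaging of betaIII-tubulin (Alexa Fluor-488) and Hoechst-labelled rat primary cortical cells.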

[10] = CCTE_Mundy_HCI_Cortical_NOG_BPCount: CCTE's Neurite Outgrowth Assay in rat cortical cells for Branch Point Count, Mundy Lab (AID 2284237);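 note: branch points counted about two days after chemical exposure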
Procedure, shortened: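 Measured 50.33 h after dosing, this morphology endpoint uses rat primary cortical cultures labelled for betaIII-tubulin. Branch points are quantified by high-content imaging, with DMSO as negative control and baseline.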

[11] = CCTE_Mundy_HCI_hNP1_Casp3_7: CCTE's Caspase-Glo 3/7 Assay in human neuroprogenitor cells for Apoptosis, Mundy Lab (AID 2284240)
Procedure, shortened: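 Luminescent caspase-3/7 readout, 26.5 h post-dose, in human neural progenitor cells from WA09 embryonic stem cells. Cells grew 40–44 h at 37 °C, 5% CO2 before chemical addition. Activity analysed as signal increase over DMSO baseline.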

[12] = CCTE_Mundy_HCI_Cortical_Synap_Neur_Matur_NeuronCount: CCTE's Synaptogenesis and Neurite Maturation Assay in rat cortical cells for Neuron Count, Mundy Lab (AID 2284242; active = hit-call score of the fitted dose curve at least 0.9, where 1 is the maximum;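 note: hits reduce neuron count versus DMSO baseline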)
Procedure, shortened: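 Measured at DIV 12: fluorescently labelled neurons (Hoechst nuclei, MAP2) in rat primary cortical cultures, counted by high-content imaging. AraC suppressed glia from DIV 5; DMSO served as negative control.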

[13] = IUF_NPC2a_radial_glia_migration_120hr: Leibniz Research Institute for Environmental Medicine (IUF) 120-hour Neural Progenitor Cell Migration Assay for Radial Glia Migration (NPC2a) (AID 2284298)
Procedure, shortened: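 Migration distance in um, sphere core edge to migration-area edge, derived by nuclei-density algorithm from Hoechst images after 120 h compound exposure. Primary hNPC spheres differentiated on poly-D-lysine/laminin in N2 medium, 37C; medium half-replaced day 3.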

[14] = IUF_NPC2a_radial_glia_migration_72hr: Leibniz Research Institute for Environmental Medicine (IUF) 72-hour Neural Progenitor Cell Migration Assay for Radial Glia Migration (NPC2a) (AID 2284299)
Procedure, shortened: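 Spheres of human primary neural progenitors migrate on poly-D-lysine/laminin under compound exposure at 37C, 5% CO2. The 72 h radial glia migration distance comes from brightfield images, measured manually.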

[15] = IUF_NPC3_neuronal_differentiation_120hr: Leibniz Research Institute for Environmental Medicine (IUF) 120-hour Neuronal Differentiation Assay (NPC3) (AID 2284301)
Procedure, shortened: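 hNPC spheres, PDL/laminin, DMEM/F12 3:1 + 1% N2, 37C, 5% CO2; 7 concentrations + solvent control, 5 d exposure, half-change day 3. Fix 120 h; TUBB3/Hoechst ICC, CNN neuron calling; % neurons vs nuclei, DMSO-normalized.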

[16] = IUF_NPC4_neurite_length_120hr: Leibniz Research Institute for Environmental Medicine (IUF) 120-hour Neuronal Morphology Assay for Neurite Length (NPC4) (AID 2284302)
Procedure, shortened: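 hNPC spheres (0.3 mm, fetal brain GW 16-19) on PDL/laminin, DMEM:F12 3:1 + 1% N2, 37C 5% CO2; 7 concs + solvent control, day 0-5, half medium change d3; fix 120 h, TUBB3 ICC, mean neurite length um vs DMSO.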

[17] = IUF_NPC2-5_cytotoxicity_120hr: Cytotoxicity Assessment at 120 hours in the Leibniz Research Institute for Environmental Medicine (IUF) Neural Progenitor Cell Migration and Differentiation Assay (NPC2-5) (AID 2284307; active = hit-call score of the fitted dose curve at least 0.9, where 1 is the maximum)
Procedure, shortened: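 Membrane-integrity loss measured as LDH activity in medium supernatant via resazurin-to-resorufin fluorescence after 120 h exposure. hNPC spheres from GW 16-19 fetal cortex differentiated on poly-D-lysine/laminin, 37C, medium half-refreshed day 3; seven concentrations, DMSO max 0.1%.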

[18] = IUF_NPC2-5_cell_number_120hr: Cell Number Assessment at 120 hours in the Leibniz Research Institute for Environmental Medicine (IUF) Neural Progenitor Cell Migration and Differentiation Assay (NPC2-5) (AID 2284308);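 note: count of Hoechst-stained nuclei in migration zone around plated human neural progenitor spheres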
Procedure, shortened: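 Counting of all Hoechst-stained nuclei in the migration area at 120 h, versus DMSO control. Primary hNPC spheres differentiated on poly-D-lysine/laminin in N2 medium at 37C, dosed from day 0 (7 concentrations, DMSO ≤0.1%), half-refed day 3.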

[19] = IUF_NPC2-5_viability_120hr: Viability Assessment at 120 hours in the Leibniz Research Institute for Environmental Medicine (IUF) Neural Progenitor Cell Migration and Differentiation Assay (NPC2-5) (AID 2284312)
Procedure, shortened: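 Human fetal neural progenitor spheres (0.3 mm) plated on poly-D-lysine/laminin in N2 differentiation medium, exposed 120 h with half-medium refresh at day 3. Viability by alamar blue resazurin fluorescence; 7 concentrations, DMSO max 0.1%.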

[20] = IUF_NPC1_cytotoxicity_72hr: Cytotoxicity Assessment at 72 hours in the Leibniz Research Institute for Environmental Medicine (IUF) Neural Progenitor Cell Proliferation Assay (NPC1) (AID 2284332; active = hit-call score of the fitted dose curve at least 0.9, where 1 is the maximum;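 note: rising LDH signal means more cytotoxicity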)
Procedure, shortened: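 Readout is fluorescence from LDH-dependent resazurin conversion, sampled from culture medium after compound contact lasting 72 h. Each well holds one 0.25-0.35 mm human progenitor sphere kept at 37C, 5% CO2 with EGF and FGF.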

[21] = CCTE_Mundy_HCI_iCellGluta_NOG_NeuronCount: CCTE's Neurite Outgrowth Assay in iCellGluta cells for Neuron Count, Mundy Lab (AID 2284340; active = hit-call score of the fitted dose curve at least 0.9, where 1 is the maximum;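 note: cells fixed about 48 h after compound addition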)
Procedure, shortened: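 Neuron count read by automated high-content imaging of Hoechst 33342 and betaIII-tubulin/Alexa Fluor-488 labelling in human iPSC glutamatergic neurons. Activity fitted relative to DMSO.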

[22] = CCTE_Mundy_HCI_iCellGluta_NOG_NeuriteCount: CCTE's Neurite Outgrowth Assay in iCellGluta cells for Neurite Count, Mundy Lab (AID 2284342; active = hit-call score of the fitted dose curve at least 0.9, where 1 is the maximum;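 note: chemical exposure about 48 hours starting 2 hours after plating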)

Measured: AC50

CC1(C)[C@H](C=C(Cl)Cl)[C@H]1C(=O)OCc1c(F)c(F)cc(F)c1F
active: [1] 80.1 µM | [2] 78.2 µM | [3] 9.91 µM | [4] 9.74 µM | [5] 11.9 µM | [6] 12.8 µM | [7] 22 µM | [9] 50 µM | [10] 81.1 µM | [11] 26.7 µM | [12] 8.94 µM | [21] 21.7 µM | [22] 19.9 µM
inactive: [8] | [13] | [14] | [15] | [16] | [17] | [18] | [19] | [20]
